The values below come from PubChem BioAssay AID1224855 (National Center for Advancing Translational Sciences (NCATS), 2016).

The assay in a line: Confirmation assay for measurement of the activity of small molecule inhibitors on Zika virus induced Caspase-3 activity in human iPSC derived neural progenitor cells (hNPCs). Particulars: hNPC ZIKV-induced caspase-3/7, Caspase-Glo luminescence, 6 h; series mostly up to 46.1 µM. The procedure, abridged: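 qHTS and confirmation format: hNPCs (350 cells/well in 1536-well format), 1 h compound, ZIKV 2 FFU/cell for 6 h, Caspase-Glo 3/7 luminescence; normalized to infected and uninfected control wells.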

Inconclusive results are not listed. Active and inactive are the calls of the source. Calls come from the whole dose curve; as a rule, active = well fitted inhibition curve with a large enough effect; inconclusive = small, poorly fitted or top-dose-only effect; inactive = no such curve, though single readings can be large or run the other way.

For the compound `O=c1c2ccccc2nc2n1CCc1c-2[nH]c2ccccc12`, the Potency is 4.35 µM (active).

As to `COc1ccc(C=CC(=O)Nc2ccccc2C(=O)O)cc1OC`, the Potency was 17.3 µM (active).

On to `CCCC(=O)OC[C@@H](OC(=O)CCC)[C@@H](OC(=O)CCC)[C@H](Cn1c2nc(=O)[nH]c(=O)c-2nc2cc(C)c(C)cc21)OC(=O)CCC`, for which the Potency result was “inactive”.

On to `Cc1c(NC(=O)c2ccc(C(C)(C)C)cc2)cccc1-c1cn(C)c(=O)c(Nc2ccc(C(=O)N3CCOCC3)cc2)n1`, for which the Potency entry is “inactive”.

On to `CC(=O)OC(C)OC(=O)C(C)c1ccc(-c2ccccc2)c(F)c1` (centres undefined), for which the Potency result was “inactive”.

Take `O=C(O)[C@@H](c1ccc(OCc2ccc3ccccc3n2)cc1)C1CCCC1`: the Potency is 6.9 µM (active).

With `Cc1cccc(C#Cc2ccccc2)n1`, the Potency was 3.46 µM (active).

Consider `CCCCCNC(=O)N1CCC(CN(Cc2ccc(Cl)cc2)Cc2ccc([N+](=O)[O-])s2)C1` (centres undefined), for which the Potency entry was “inactive”.

For the compound `Nc1ncnc2c1ncn2[C@@H]1O[C@@H](CO)[C@H](O)[C@H]1O`, the Potency result is “inactive”.

`O=C1c2ccccc2-[n+]2ccc3c([nH]c4ccccc43)c21`: the Potency is 9.75 µM (active).

On to `CC(=NNC(=S)N1CCC1)c1ccccn1`, for which the Potency result was “inactive”.

`CC(C)OC(=O)CCCC=CC[C@@H]1[C@H](C=C[C@@H](O)COc2cccc(C(F)(F)F)c2)[C@H](O)C[C@@H]1O`: the Potency result is “inactive”.

On to `Oc1ccc(/C=C/c2cc(O)cc(O)c2)cc1`, for which the Potency is 6.15 µM (active).

Turning to `CN(C)c1cc(NC(=O)CNC(C)(C)C)c(O)c2c1C[C@@H]1C[C@H]3[C@H](N(C)C)C(=O)C(C(N)=O)=C(O)[C@@]3(O)C(=O)C1=C2O`, the Potency entry was “inactive”.

Regarding `COCCn1c2c([n+](Cc3cnccn3)c1C)C(=O)c1ccccc1C2=O`, the Potency was 6.15 µM (active).

Consider `COc1ccc(-c2cc(=O)c3c(O)cc(O)cc3o2)cc1O`, for which the Potency was 9.75 µM (active).

With `O=C(Nc1ccc(C(=O)O)c(O)c1)c1ccccc1`, the Potency is 4.35 µM (active).

Take `O=C1C[C@@H](c2ccc(O)cc2)Oc2cc(O)cc(O)c21`: the Potency was 17.3 µM (active).

As for `O=C(O)[C@H](CC(=O)N1C[C@@H]2CCCC[C@H]2C1)Cc1ccccc1`, the Potency result is “inactive”.

Turning to `Cc1c(C(=O)O)c(O)cc2c1C(=O)c1c(O)c([C@@H]3O[C@H](CO)[C@@H](O)[C@H](O)[C@H]3O)c(O)c(O)c1C2=O`, the Potency result is “inactive”.

As for `COc1cccc(-c2cc(=O)c3ccccc3o2)c1N`, the Potency is 4.89 µM (active).

Consider `C/C(=N\O)c1ccc(OCC(=O)N2CCCCC2)cc1`, for which the Potency is 7.74 µM (active).

With `O=C(C=CC=Cc1ccc2c(c1)OCO2)N1CCCCC1`, the Potency is 13.8 µM (active).

With `COc1ccc(-c2coc3cc(O)ccc3c2=O)cc1`, the Potency was 8.69 µM (active).

With `CC1=C(CO)C(=O)O[C@@H]([C@@H](C)[C@H]2CC[C@H]3[C@@H]4C[C@H]5O[C@]56[C@@H](O)C=CC(=O)[C@]6(C)[C@@H]4CC[C@]23C)C1`, the Potency entry is “inactive”.

Consider `COc1cccc2c1C(=O)c1c(O)c3c(c(O)c1C2=O)C[C@@](O)(C(=O)CO)C[C@@H]3O[C@H]1C[C@H](N)[C@H](O[C@@H]2CCCCO2)[C@H](C)O1`, for which the Potency entry was “inactive”.

`O=c1c(-c2ccc(O)cc2)coc2cc(O)ccc12`: the Potency is 13.8 µM (active).

Take `O=C(Nc1ncc([N+](=O)[O-])s1)c1cccs1`: the Potency was 1.23 µM (active).

Turning to `Cc1[nH]c(C=C2C(=O)Nc3ccccc32)c(C)c1CCC(=O)O`, the Potency result was “inactive”.

On to `Oc1cc(O)cc(/C=C/c2ccc(O)c(O)c2)c1`, for which the Potency was 4.89 µM (active).

Turning to `O=C1NC(=O)C(=Cc2ccc(-c3ccc(F)cc3)o2)S1`, the Potency was 9.75 µM (active).

For `CC[C@@]1(O)C[C@H](O[C@H]2C[C@H](N(C)C)[C@H](O[C@H]3C[C@H](O)[C@H](O[C@H]4CCC(=O)[C@H](C)O4)[C@H](C)O3)[C@H](C)O2)c2c(cc3c(c2O)C(=O)c2c(O)cccc2C3=O)[C@@H]1C(=O)OC`, the Potency result was “inactive”.

Take `Cc1csc(NC(=O)c2sc3nc4c(c(C(F)(F)F)c3c2N)CCC4)n1`: the Potency was 15.5 µM (active).

Take `Nc1ccc2c(c1)CN1C(=O)c3ccccc3C1=N2`: the Potency is 1.9 µM (active).
